High-throughput results as filed in PubChem BioAssay.
RORgamma inh – qHTS for inhibitors of ROR gamma transcriptional activity; Nuclear receptor ROR-gamma (Mus musculus), P51450; Drosophila S2 Gal4-RORgamma UAS-luciferase reporter, 20 h; Potency, µM (series often up to 53.6 µM), actives largely listed as inhibitors; 310,000 tested, 5.4% active; also: nearly all actives have a fitted effect of over 60% in size
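Luciferase reporter read in Schneider cells carrying Gal4-RORγ (mouse) and UAS-Photinus luciferase; cells given compound 1 h before 700 uM copper sulfate induction, then incubated 20 h at ambient temperature.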
ALDH1A1 block – qHTS Assay for Inhibitors of Aldehyde Dehydrogenase 1 (ALDH1A1) | Aldehyde dehydrogenase 1A1 (Homo sapiens), P00352 | Purified ALDH1A1, NADH fluorescence, propionaldehyde substrate | Potency, µM (doses to about 75.3 µM), hits mostly inhibitors | 220,000 tested, 7.3% active | AID 1030, 2008; active = well fitted inhibition curve with a large enough effect, not every such curve was filed as active; inconclusive = small, poorly fitted or top-dose-only effect, or another doubt; inactive = no such curve, though single readings can be large or run the other way
Target sequence (P00352 whole entry, looked up): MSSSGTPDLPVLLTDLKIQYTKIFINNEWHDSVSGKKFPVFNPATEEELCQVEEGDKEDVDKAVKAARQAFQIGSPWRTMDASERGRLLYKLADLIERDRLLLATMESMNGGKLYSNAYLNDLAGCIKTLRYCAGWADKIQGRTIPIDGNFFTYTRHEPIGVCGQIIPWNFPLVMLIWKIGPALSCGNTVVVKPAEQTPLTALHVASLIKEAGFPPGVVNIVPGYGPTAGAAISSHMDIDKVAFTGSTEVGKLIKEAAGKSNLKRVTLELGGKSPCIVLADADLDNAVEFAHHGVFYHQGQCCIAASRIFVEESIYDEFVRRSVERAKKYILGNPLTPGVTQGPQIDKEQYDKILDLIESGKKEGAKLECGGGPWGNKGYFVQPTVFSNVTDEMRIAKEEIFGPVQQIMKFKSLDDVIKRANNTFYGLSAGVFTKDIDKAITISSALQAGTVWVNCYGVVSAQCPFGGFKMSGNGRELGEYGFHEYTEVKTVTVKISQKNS
PLK1 PBD block – qHTS for Inhibitors of PLK1-PDB (polo-like kinase 1 - polo-box domain): Primary Screen | Serine/threonine-protein kinase PLK1 (Homo sapiens), P53350 | Plk1 PBD binding of FITC phosphopeptide, fluorescence polarization | Potency, µM, actives largely listed as inhibitors | 360,000 tested, 2.8% active; also: series mostly up to about 57 µM; nearly all actives have a fitted effect of over 65% in size
VP16 counter – VP16 counterscreen qHTS for inhibitors of ROR gamma transcriptional activity. 310,000 tested, 3.5% active. Drosophila S2 Gal4-VP16 UAS-luciferase, luminescence, 20 h. Potency, µM (series often up to 53.6 µM), hits mostly inhibitors;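 also: Gal4-VP16 expression switched on by copper sulfate through the metallothionein promoter; nearly all actives have a fitted effect of over 50% in size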
Sfp PPTase inh – qHTS Assay for Inhibitors of Bacillus subtilis Sfp phosphopantetheinyl transferase (PPTase); 4'-phosphopantetheinyl transferase ffp (Bacillus subtilis), Q9F4F7; Biochemical Sfp PPTase activity, qHTS; Potency, µM, most hits filed as inhibitors; 310,000 tested, 3.5% active;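 also: the enzyme is Sfp with the accession as filed and its product quenches rhodamine fluorescence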
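Buffer: 50 mM Hepes-Na pH 7.6, 10 mM MgCl2, 0.01% Nonidet P-40, 0.01% BSA. Enzyme 15 nM, pre-exposed to compound 15 min; substrates then added and fluorescence change tracked over 30 min.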
Each line names hits and unclear results; the compound was inactive in the other large screens. Rows were chosen to be rich in hits. Some 12% of all compounds tested hit in one or more screens of this group. Unless noted, calls follow the shape of the dose curve; as a rule, active = well fitted curve in the direction sought with a large enough effect; inconclusive = small, poorly fitted or top-dose-only effect, or another doubt; inactive = no such curve, though single readings can be large; an effect the other way counts as inactive or inconclusive.

CC1=CC(C)(C)Nc2ccc(OC(=O)CN3C(=O)c4ccccc4C3=O)cc21	RORgamma inh 4.5µM, ALDH1A1 block inconclusive, VP16 counter 7.1µM
Cc1cccc(NC(=O)CN2C(=O)N/C(=C\c3cccn3-c3cccc(C(=O)O)c3)C2=O)c1	Sfp PPTase inh 50µM
COC(=O)c1ccc(Sc2ccccc2NS(=O)(=O)c2ccc(NC(C)=O)cc2)nc1	ALDH1A1 block 11µM, PLK1 PBD block inconclusive
CCCCNC(=S)Nc1ccccc1F	RORgamma inh 11.2µM, VP16 counter inconclusive
COC(=O)NC(c1ccccc1)C(C(=O)OC)C(=O)OC (stereo not drawn)	none (no result: PLK1 PBD block)
Cc1ccc(N2C(S)=C(C#N)C(=O)NC2c2ccco2)cc1 (stereo not drawn)	RORgamma inh 16µM, ALDH1A1 block inconclusive
CCOC(=O)C(C)Sc1nnc(Cn2c(=O)sc3ccccc32)n1-c1ccccc1 (stereo not drawn)	PLK1 PBD block inconclusive, Sfp PPTase inh 79µM
COc1ccc(-c2nc(CSCC(=O)N3CCN(C)CC3)c(C)o2)cc1OC	none
CC(C)(C)C1CCc2c(sc(NC(=O)c3cc(C4CC4)on3)c2C#N)C1 (stereo not drawn)	RORgamma inh 5.6µM, ALDH1A1 block inconclusive, PLK1 PBD block inconclusive, VP16 counter inconclusive
Oc1c(C=Nc2cccc3cccnc23)sc2ccccc12	RORgamma inh 1.78µM, ALDH1A1 block inconclusive, VP16 counter 1.41µM (no result: PLK1 PBD block)
CCCOc1ccc(N)cc1N	RORgamma inh 4.5µM, ALDH1A1 block 5.6µM, PLK1 PBD block inconclusive, VP16 counter inconclusive, Sfp PPTase inh 45µM
COc1ccc(C(C)(NC(C)=O)c2nc(-c3cc(F)cc(F)c3)cs2)cc1 (stereo not drawn)	none (no result: RORgamma inh, ALDH1A1 block, VP16 counter, Sfp PPTase inh)
O=C1CC(N2CCN(c3ccc(O)cc3)CC2)C(=O)N1c1ccc2c(c1)OCO2 (stereo not drawn)	ALDH1A1 block inconclusive, Sfp PPTase inh 40µM
CC1=CC(C)(C)Nc2ccc(OC(=O)C(Cc3ccccc3)N3C(=O)c4ccccc4C3=O)cc21 (stereo not drawn)	RORgamma inh inconclusive
NS(=O)(=O)c1cc2c(cc1Cl)N[C@H](Cc1ccccc1)NS2(=O)=O	ALDH1A1 block inconclusive (no result: PLK1 PBD block)
O=C(c1csnn1)N1CCC2(CC1)CCN(C(c1ccccc1)c1ccccc1)CC2	none (no result: PLK1 PBD block)
CC1=CC(C)(C)NC(=S)N1c1cccc2cc(S(=O)(=O)O)ccc12	ALDH1A1 block 28µM, PLK1 PBD block 27µM, Sfp PPTase inh 20µM
O=C(Nc1ccc2c(c1)CCCN2C(=O)c1cccs1)c1cccc(F)c1	PLK1 PBD block inconclusive (no result: ALDH1A1 block)
Cc1cccc(S(=O)(=O)Nc2cccc3c2C(=O)c2ccccc2-3)c1	RORgamma inh inconclusive, ALDH1A1 block inconclusive
COc1cc(CNCc2ccccc2)cc(Cl)c1OC	none
O=C(CN1CCC(Cc2ccccc2)CC1)N1CCc2ccccc2C1	PLK1 PBD block 27µM
COc1ccccc1CNc1cc(-c2ccccc2C(F)(F)F)ncn1	none (no result: PLK1 PBD block)
CCc1ccccc1NC(=O)CCC(=O)N1CCN(C(C)=O)CC1	none (no result: RORgamma inh, ALDH1A1 block, VP16 counter, Sfp PPTase inh)
C/C(=N\Nc1ccc(S(=O)(=O)N2CCOCC2)cc1[N+](=O)[O-])C(C)C	RORgamma inh inconclusive, ALDH1A1 block 18µM
Nc1c(C(=O)c2ccc(Cl)cc2)oc2ccccc12	VP16 counter inconclusive
O=C(NCC1CCCO1)c1ccc2c(=O)n(CC3CCCO3)c(=S)[nH]c2c1 (stereo not drawn)	ALDH1A1 block 11µM
O=C(c1cc(-c2ccc(O)cc2)on1)N1CCN(c2ccc(F)cc2)CC1	none (no result: ALDH1A1 block)
N#Cc1ccccc1NC(=O)COC(=O)c1ccc(F)cc1F	none (no result: ALDH1A1 block)
O=c1ccc(-c2ccc([N+](=O)[O-])cc2)nn1-c1ccccc1	none
CC[C@@]1(c2ccccc2)NC(=O)N(C)C1=O	none (no result: ALDH1A1 block, PLK1 PBD block)
c1ccc(N2CCN(c3nc4cc5c(cc4s3)OCO5)CC2)cc1	ALDH1A1 block 20µM, PLK1 PBD block 26.7µM, Sfp PPTase inh 44.7µM
Cc1cc(C)cc(C(=O)Nn2cnnc2)c1	none (no result: ALDH1A1 block)
COc1cc(/C=C2/NC(=O)N(CC(=O)Nc3cccc(C)c3)C2=O)ccc1OCC(N)=O	PLK1 PBD block 27µM
C[C@H](CO)N1C[C@H](C)[C@@H](CN(C)CC2CCCCC2)Oc2c(NC(=O)Cc3ccccc3)cccc2C1=O	PLK1 PBD block 19µM (no result: RORgamma inh, ALDH1A1 block, VP16 counter, Sfp PPTase inh)
CC(=O)Nc1cc(-c2ccc(Cl)cc2)[nH]n1	none
Fc1cccc(-c2csc(-c3ccno3)n2)c1	ALDH1A1 block 22.4µM, PLK1 PBD block inconclusive, Sfp PPTase inh inconclusive
CC[C@H](NC(=O)c1c(C)c(-c2ccccc2)nc2ccccc12)c1ccccc1	RORgamma inh inconclusive, ALDH1A1 block 5µM
O=C(N/N=C/c1sc2ccccc2c1O)c1cccc2ccccc12	RORgamma inh 1.78µM, VP16 counter 4.47µM
CSc1ccc(/C=N/NC(=O)c2ccc(C)c(C)c2)cc1	RORgamma inh inconclusive, VP16 counter inconclusive
CC1N=C(SCC(=O)c2ccc(F)cc2)N2C(C)N=C(SCC(=O)c3ccc(F)cc3)N12 (stereo not drawn)	none (no result: RORgamma inh, ALDH1A1 block, VP16 counter, Sfp PPTase inh)
Cc1nn(-c2ccccc2)c2c1C(c1ccc(Br)s1)C(C#N)=C(N)O2 (stereo not drawn)	RORgamma inh inconclusive, ALDH1A1 block 3.16µM, PLK1 PBD block inconclusive
O=C1OCCC1Sc1nnc(-c2cccc(Br)c2)o1 (stereo not drawn)	ALDH1A1 block inconclusive
Cc1cccc(-n2c(C)c(C)c3c(N)ncnc32)c1	none (no result: ALDH1A1 block)
COc1ccccc1NC(=O)CN1CC(=O)Nc2ccccc21	ALDH1A1 block 3.5µM
O=C(c1ccc(Cl)cc1)c1oc2ccccc2c1CS(=O)c1ccc(Cl)cc1 (stereo not drawn)	ALDH1A1 block 4µM, Sfp PPTase inh 56µM
COc1ccc(/C=N/NC(=O)CC(=O)NCc2cccnc2)cc1[N+](=O)[O-]	none (no result: RORgamma inh, ALDH1A1 block, VP16 counter)
CCOc1ccc(N2CSC(=S)N(c3ccc(OCC)cc3)C2)cc1	RORgamma inh inconclusive, Sfp PPTase inh 35µM (no result: ALDH1A1 block)
Cc1ccc(N=Nc2c(=O)[nH]n3c(C)cc(C)nc23)cc1	RORgamma inh inconclusive
Cc1[nH][nH]c(=O)c1C(c1ccc(Cl)cc1)c1c(C)[nH][nH]c1=O	PLK1 PBD block 30µM (no result: ALDH1A1 block)
O=C(NCc1ccccc1)c1cccc(NC(=O)C2CCCC2)c1	none (no result: RORgamma inh, ALDH1A1 block, VP16 counter, Sfp PPTase inh)
COc1ccc2[nH]cc(CCNc3ncncc3-c3ccccc3C(F)(F)F)c2c1	RORgamma inh inconclusive (no result: PLK1 PBD block)
CCc1c(C)nc(N2CCN(c3ccc(F)cc3)CC2)[nH]c1=O	RORgamma inh inconclusive (no result: ALDH1A1 block)
